Outcome and AC50 data for 19 molecules are collected here from PubChem BioAssay (EPA / NIEHS).

“And” between values parts separate entries of the source, which are not always exact repeats. Identical values can stand only once. Inconclusive results are not listed. The source holds several records for some structures; these can differ, active in one and inactive in another. The source made the active and inactive calls. The calls were made as follows: active = hit-call score of the fitted dose curve at least 0.9, where 1 is the maximum; inconclusive = response in the unintended direction; inactive = score below 0.9.

Estrogen receptor (Homo sapiens), sequence (P03372 whole entry, looked up, the tested form may be a part): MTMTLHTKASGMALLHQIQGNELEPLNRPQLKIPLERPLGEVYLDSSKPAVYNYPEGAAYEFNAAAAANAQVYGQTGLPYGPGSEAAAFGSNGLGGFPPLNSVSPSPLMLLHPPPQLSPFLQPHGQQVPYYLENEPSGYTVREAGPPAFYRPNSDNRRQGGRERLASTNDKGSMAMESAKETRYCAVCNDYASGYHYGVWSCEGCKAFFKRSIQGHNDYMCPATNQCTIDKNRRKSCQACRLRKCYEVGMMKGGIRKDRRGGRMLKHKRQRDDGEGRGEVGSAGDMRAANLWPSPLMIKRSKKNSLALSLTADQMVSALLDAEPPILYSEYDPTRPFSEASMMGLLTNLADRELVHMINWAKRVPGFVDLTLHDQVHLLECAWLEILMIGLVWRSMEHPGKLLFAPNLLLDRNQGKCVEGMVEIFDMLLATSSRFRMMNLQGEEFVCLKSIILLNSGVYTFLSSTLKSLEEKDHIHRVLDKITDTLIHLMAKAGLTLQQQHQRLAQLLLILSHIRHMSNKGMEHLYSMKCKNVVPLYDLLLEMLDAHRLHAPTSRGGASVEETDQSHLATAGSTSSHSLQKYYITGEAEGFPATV

One experiment addresses Estrogen receptor (Homo sapiens) (UniProt P03372). Briefly: OT_ER_ERaERa_0480: Odyssey Thera (OT) 8-hour HEK293T Protein-Complementation Assay for Estrogen Receptor-alpha/-alpha Homodimer (AID 2283351).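 Also: rise in fluorescence from reassembled reporter fragments on ERα LBD homodimer in nucleus or whole cell.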 In outline:
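The readout is complementation of fragments fused to the human ER alpha ligand-binding domain (aa 310-547), stably expressed in HEK293T cells. After 8 h of exposure, the increase in nuclear/cytoplasmic fluorescence was measured by laser scanning cytometry and fitted relative to DMSO.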
Take `CC(C)(c1ccc(O)cc1)c1ccc(O)cc1`: the result was inactive. On the same count and under the same terms, to `CCCCC(CC)CN1C(=O)C2C3C=CC(C3)C2C1=O` (stereo not drawn) belongs “inactive”. What is called AC50 is the concentration at which the activity in the assay is half-maximal. As to `O=C(c1ccccc1)C1CCCCC1`, the half-maximal activity concentration (AC50) is 56.4 µM (active) and 39.5 µM (active); the molecule was called inactive. On to `COC(=O)c1ccccc1C(=O)O`, for which the call was inactive. Still for that read-out and setting: the same measure for `C[C@]12C[C@H](O)[C@H]3[C@@H](CCC4=CC(=O)CC[C@@]43C)[C@@H]1CC[C@@H]2C(=O)CO`: “inactive”.

With `CC(=O)[C@H]1CC[C@H]2[C@@H]3CCC4=CC(=O)CC[C@]4(C)[C@H]3CC[C@]12C`, the result was inactive. Take `N#CSCSc1nc2ccccc2s1`: the molecule was called inactive. For `CCOC(=O)c1ccc(O)cc1`, the concentration at half-maximal activity (AC50) is 59.9 µM (active) and 41.1 µM (active) and 59.6 µM (active); the outcome was inactive. Regarding `COc1c(Cl)ccc(Cl)c1C(=O)O`, the molecule was called inactive. Consider `N[C@@H](Cc1cc(I)c(Oc2ccc(O)c(I)c2)c(I)c1)C(=O)O`, for which the result was inactive. In the case of `CC1(C)C(C=C(Cl)Cl)C1C(=O)OCc1cccc(Oc2ccccc2)c1` (stereo not drawn), the molecule was called inactive. For the molecule `CCCN(CCC)C(=O)SCC`, the outcome was inactive. On the same count and under the same terms, to `CCOC(=O)C(C)Oc1ccc(Oc2cnc3cc(Cl)ccc3n2)cc1` (stereo not drawn) belongs “inactive”; to `C#C[C@]1(O)CC[C@H]2[C@@H]3CCC4=CC(=O)CC[C@@H]4[C@H]3CC[C@@]21CC`, “inactive”.

As for `O=C(c1ccc(O)cc1O)c1ccc(O)cc1O`, the AC50 is 6.81 µM (active) and 6.26 µM (active) and 6.64 µM (active). With `CC(=O)S[C@@H]1CC2=CC(=O)CC[C@]2(C)[C@H]2CC[C@@]3(C)[C@@H](CC[C@@]34CCC(=O)O4)[C@H]12`, the molecule was called inactive. `CCOC(=O)COc1cc(-n2ncc(C(F)(F)F)c(C)c2=O)c(F)cc1Cl`: the molecule was classed as inactive. For the molecule `Cc1nn(C)c(Oc2ccccc2)c1C=NOCc1ccc(C(=O)OC(C)(C)C)cc1`, the call was inactive.

For another experiment, the target named is Estrogen receptor (Homo sapiens) + Estrogen receptor beta (Homo sapiens) (UniProt P03372+Q92731). Kind of experiment: OT_ER_ERaERb_0480: Odyssey Thera (OT) 8-hour HEK293T Protein-Complementation Assay for Estrogen Receptor-alpha/-beta Heterodimer (AID 2283352). In outline: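 Fluorescence intensity readout from a protein-fragment complementation reporter in HEK293T; ER-alpha/ER-beta LBD heterodimer. Dosing 8 h. Gain-of-signal fit relative to DMSO negative control; laser scanning cytometry of whole-well cell population.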
Estrogen receptor (Homo sapiens) + Estrogen receptor beta (Homo sapiens), sequence (P03372 whole entry, looked up, the tested form may be a part): as above
Estrogen receptor (Homo sapiens) + Estrogen receptor beta (Homo sapiens), sequence (Q92731 whole entry, looked up, the tested form may be a part): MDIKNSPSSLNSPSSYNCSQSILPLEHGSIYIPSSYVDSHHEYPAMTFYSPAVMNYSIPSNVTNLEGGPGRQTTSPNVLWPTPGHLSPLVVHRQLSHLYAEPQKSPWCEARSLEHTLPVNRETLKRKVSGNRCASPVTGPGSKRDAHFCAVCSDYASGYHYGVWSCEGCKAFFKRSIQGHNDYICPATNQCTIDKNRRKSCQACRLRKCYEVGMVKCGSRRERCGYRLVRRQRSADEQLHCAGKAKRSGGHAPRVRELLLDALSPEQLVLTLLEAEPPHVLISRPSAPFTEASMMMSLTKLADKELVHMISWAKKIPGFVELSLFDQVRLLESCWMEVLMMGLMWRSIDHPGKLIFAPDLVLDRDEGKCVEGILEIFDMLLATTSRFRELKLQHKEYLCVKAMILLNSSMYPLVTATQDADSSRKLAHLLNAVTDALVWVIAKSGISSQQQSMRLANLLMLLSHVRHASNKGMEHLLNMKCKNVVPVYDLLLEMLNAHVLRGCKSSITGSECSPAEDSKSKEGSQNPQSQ
Regarding `CCCCC(CC)CN1C(=O)C2C3C=CC(C3)C2C1=O` (stereo not drawn), the outcome was inactive. On to `CC(C)CCCCCCc1ccc(O)cc1`, for which the half-maximal activity concentration (AC50) was 1.36 µM (active) and 1.78 µM (active) and 1.89 µM (active). For `COC(=O)c1ccccc1C(=O)O`, the result was inactive. For the molecule `C[C@]12C[C@H](O)[C@H]3[C@@H](CCC4=CC(=O)CC[C@@]43C)[C@@H]1CC[C@@H]2C(=O)CO`, the outcome was inactive. Still for that read-out and setting: the same measure for `CC(=O)[C@H]1CC[C@H]2[C@@H]3CCC4=CC(=O)CC[C@]4(C)[C@H]3CC[C@]12C`: “inactive”. For the molecule `CCOC(=O)c1ccc(O)cc1`, the AC50 was 30.6 µM (active) and 27.1 µM (active) and 28 µM (active); the result was inactive.

For `COc1c(Cl)ccc(Cl)c1C(=O)O`, the result was inactive. Regarding `CCCN(CCC)C(=O)SCC`, the result was inactive. For the molecule `O=C(c1ccc(O)cc1O)c1ccc(O)cc1O`, the AC50 is 2.03 µM (active) and 1.72 µM (active) and 2.14 µM (active). As for `CC(=O)S[C@@H]1CC2=CC(=O)CC[C@]2(C)[C@H]2CC[C@@]3(C)[C@@H](CC[C@@]34CCC(=O)O4)[C@H]12`, the outcome was inactive.

Regarding `CCOC(=O)COc1cc(-n2ncc(C(F)(F)F)c(C)c2=O)c(F)cc1Cl`, the result was inactive. Consider `Cc1nn(C)c(Oc2ccccc2)c1C=NOCc1ccc(C(=O)OC(C)(C)C)cc1`, for which the result was inactive.
